Source: PubChem BioAssay (several laboratories)
Rows were chosen to be rich in hits. Some 3.3% of all compounds tested hit in one or more screens of this group.
ROMK primary = ROMK potassium channel modulators, primary screen, cell-based, thallium flux, MLSMR library; ATP-sensitive inward rectifier potassium channel 1 (Homo sapiens), P48048; Tet-inducible ROMK, thallium flux fluorescence; actives lie on both sides; B-score at 10 µM; hit rate 2% among 130,000; AID 1918, 2009;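 active means signal ratio slope over the read window, or its plate-corrected B-score, at least 3 SD from the plate mean, either direction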;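 further: B-score of the F/F0 ratio slope over 7 to 12 s after thallium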
Target sequence (P48048 whole entry, looked up): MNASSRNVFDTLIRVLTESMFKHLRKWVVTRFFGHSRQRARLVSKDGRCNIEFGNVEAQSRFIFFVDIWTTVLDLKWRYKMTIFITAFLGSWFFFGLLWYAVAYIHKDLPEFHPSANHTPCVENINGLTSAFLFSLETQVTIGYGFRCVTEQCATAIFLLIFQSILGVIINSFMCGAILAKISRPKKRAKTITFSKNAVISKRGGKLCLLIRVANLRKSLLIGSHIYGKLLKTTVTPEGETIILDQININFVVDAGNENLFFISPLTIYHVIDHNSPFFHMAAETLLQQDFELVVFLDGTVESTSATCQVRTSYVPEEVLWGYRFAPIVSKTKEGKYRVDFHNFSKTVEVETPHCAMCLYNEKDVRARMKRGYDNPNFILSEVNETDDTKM
PERK inh = block of dimerizer-induced PERK translation repression, primary screen, PERK inhibitor project, CHO PERK-DD cells, SEAP luminescence, HTS. inhibition, % at 5.6 µM. CHO PERK-DD fusion, SEAP luminescence translation reporter. hit rate 0.17% among 220,000. Eukaryotic translation initiation factor 2-alpha kinase 3 (Homo sapiens), Q9NZJ5. AID 1416, 2008;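 active means inhibition above the mean inhibition of all tested compounds plus 3 SD, set separately per screening campaign, cut at about 2.9% in these data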;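 further: PERK kinase domain activated by AP20187 dimerizer at 100 nM; 0% = DMSO with dimerizer and 100% = rapamycin at 8.4 µM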
Arbovirus inh = antivirals against arbovirus infection, primary screen, cell-based, full library, 10K replicate subset; arbovirus infection cell-based antiviral screen; inhibition, % at 10 µM; hit rate 0.37% among 200,000; AID 1251, 2008; in the data active means inhibition above about 30%
WT yeast gro inh = growth inhibition of WT strain, primary screen, mitochondrial fusion inhibitor project, WT and mutant strains, chemical genetic; mitochondrial fusion phenotypic screen; inhibition, % at 10 µM; hit rate 2.1% among 190,000; in the data active means inhibition above about 58%; tested in S. cerevisiae
An asterisk follows results filed as active; · = no result given.

SMILES | ROMK primary | PERK inh | Arbovirus inh | WT yeast gro inh
O=C(NC(=S)Nc1ccc(S(=O)(=O)NC2CCCCC2)cc1)c1cccs1 | · | 0 | -1 | 64*
COc1ccc(C(=O)OCC(=O)NCC2CCCO2)cc1S(=O)(=O)N1CCCc2ccccc21 (centres undefined) | 0.59 | 1 | -2 | 7
CC(C)C[C@H](NC(=O)Nc1ccc(Oc2ccccc2)cc1)C(=O)O | 0.73 | 0 | -3 | -10
CN(C(=O)c1ccccc1Cl)C1CCCCC1 | -0.13 | 2 | 0 | -22
C(=N\N(Cc1ccccc1)c1ccccc1)/c1cccnc1 | -0.14 | 0 | -19 | 74*
Oc1ccc(/C=N/Nc2cc(N3CCOCC3)nc(N3CCOCC3)n2)cc1O | 0.24 | 0 | -18 | -1
CCCCNCC#CCOc1cc(C)ccc1C(C)C | -0.57 | 0 | -1 | 74*
O=C(Cn1nc(C(F)(F)F)c2c1CCC2)N1CCN(c2ccccc2)CC1 | -1.3 | 0 | -11 | -1
Brc1cccc(OCCCCN2CCCCC2)c1 | -2.4 | -1 | -24 | 20
CCN(CC)c1ccc(/C=N/NC(=S)NCc2ccco2)cc1 | -0.074 | 0 | -12 | 67*
N=C1/C(=C/c2coc3ccccc3c2=O)C(=O)N=C2SC(c3ccco3)=NN12 | · | 2 | · | ·
O=C(Nc1ccc(Cl)cc1)NC1CCCC1Cc1ccco1 (centres undefined) | -0.25 | 0 | -24 | -53
CC1=Nc2ccc(C)cc2/C1=C/c1c(N)n2c(S(=O)(=O)C(C)C)nsc2nc1=O | -1.5 | 0 | 45* | 2
Cc1c(C(=O)c2ccccc2)c(=O)n(C)c(=O)n1C | -0.023 | 3 | -1 | 16
FC(F)(F)c1cc(C(F)(F)F)c2ccc(N/N=C/c3ccccc3)nc2n1 | -0.76 | 0 | 4 | 7
CN(N)C(=S)Nc1ccc(F)cc1 | · | 1 | 2 | 8
Cc1ccc(O)c(C(=O)c2coc(=N)c(C(=O)NC(C)C)c2)c1 | -0.11 | 0 | 6 | -1
CC(NC(=O)Nc1nnc(C(F)(F)F)s1)(C(F)(F)F)C(F)(F)F | -3.5* | -2 | -22 | 70*
O=C(O)c1cn(-c2ccc(N3CCCC3)c(F)c2)c2c(F)c(F)c(F)cc2c1=O | -0.91 | 0 | 4 | 78*
Cc1cccc(N2CCN(C(=O)c3ccc4ncsc4c3)CC2)c1C | 3.3* | -2 | -12 | 15
CCn1cc(C(=O)OCC(=O)c2cc(C)n(-c3cccc(C(F)(F)F)c3)c2C)c(=O)c2ccc(C)nc21 | -1.7 | 0 | -5 | 68*
CC(NC(=S)Nc1ccc(OC(F)F)c(Cl)c1)C(C)(C)C (centres undefined) | -0.72 | 1 | -16 | 47
Cc1ccc(C2(c3ccc(C)cc3)CC2C(=O)Nc2ccc([N+](=O)[O-])cc2O)cc1 (centres undefined) | -0.51 | 1 | -29 | 88*
Cc1cc(C)cc(NC(=O)c2cccn2-c2ncc(C(F)(F)F)cc2Cl)c1 | · | 1 | -15 | 39
COc1ccc(C(C)(C)C)cc1NC(=O)c1ccoc1C | · | 1 | 0 | 65*
SMILES | ROMK primary | PERK inh | Arbovirus inh | WT yeast gro inh
O=C(O)CCN1C(=O)/C(=C/c2ccc(-c3nc4ccccc4s3)o2)SC1=S | · | 1 | 42* | -24
O=C(CSc1nc2ccccc2[nH]1)Nc1nc(-c2cccc(Br)c2)cs1 | · | 0 | 10 | 88*
COc1ccc(OC)c(S(=O)(=O)N2CCN(C34CC5CC(CC(C5)C3)C4)CC2)c1 | · | -1 | -2 | 3
CC(=O)c1c(N)c(C#N)c(C)n1-c1ccc(Br)cc1 | · | 0 | 3 | -4
Cc1ccc(C(=O)NC(=S)Nc2ccccc2C(F)(F)F)cc1C | · | 1 | 2 | 80*
CSc1ccccc1NC(=S)N/N=C/c1cccn1Cc1ccc(F)cc1 | -1.1 | 1 | 5 | 65*
CC(C)c1ccc(C2CC(c3ccc(Br)cc3)=NN2C(N)=S)cc1 (centres undefined) | 0.43 | 2 | 3 | 65*
CSc1nc2[nH]c3c(c2c2nncn12)CC(C)(C)OC3 | -0.13 | 0 | 2 | 7
O=C(NC(CO)c1ccccc1)c1ccco1 (centres undefined) | -0.7 | -1 | 2 | 1
S=C(NCC1CCCCC1)Nc1ccc(Oc2ccccc2)cc1 | · | 1 | -38 | 77*
CC(C)n1c(Nc2ccccc2)nc2ccccc21 | -3.2* | 1 | -4 | 52
COc1ccc(C=O)cc1CSc1nnc(COc2cccc3cccnc23)o1 | -1.1 | -1 | 1 | 67*
C=CCSc1nnc(NC(=O)COc2ccc3ccccc3c2)s1 | · | 2 | 6 | 86*
COC(=O)c1cc2c(ccn2-c2ccc(F)cc2)n1Cc1ccc(OC)cc1 | -0.22 | 1 | 5 | -21
CCOc1ccccc1NC(=O)NC(=O)N(C)S(=O)(=O)c1ccc(C)cc1 | 0.019 | 0 | 7 | 62*
O=C(c1ccco1)N1CCCN(Cc2nc(-c3cccs3)no2)CC1 | -0.74 | 1 | 0 | 4
C/C(N)=C(/C#N)C(=O)CSc1nnnn1-c1ccc(C)cc1 | · | -1 | -8 | 5
Cc1ccc(S(=O)(=O)n2cnc3cc([N+](=O)[O-])ccc32)c(C)c1C | · | 1 | 1 | -5
O=C(NNC(=S)NC1CCCCC1)c1ccccc1O | 0.4 | 0 | 5 | -8
COc1cccc(C(=O)N(c2ccc(OC)cc2OC)C2C=CS(=O)(=O)C2)c1 (centres undefined) | · | -1 | 1 | 17
CC1(c2ccc([N+](=O)[O-])cc2)CC(C)(C)N(C(=O)c2ccccc2)c2ccccc21 (centres undefined) | -0.0077 | 0 | 34* | 77*
CSc1nsc2nc(=O)c(/C=C3\C=Nc4ccccc43)c(N)n12 | 2.1* | 1 | 38* | 10
O=C(CNc1cccc2ccccc12)N/N=C/C(Br)=C/c1ccccc1 | · | 1 | -12 | 72*
Cc1ccc(S(=O)(=O)c2c(C)nn(C(C)(C)C)c2OC(=O)CC(C)C)cc1 | 0.21 | 0 | 6 | 70*
COc1ccc(C2C(C#N)=C(C)NC3=C2S(=O)(=O)c2ccccc23)cc1 (centres undefined) | 0.28 | 0 | -5 | 58*
SMILES | ROMK primary | PERK inh | Arbovirus inh | WT yeast gro inh
Cc1c(Br)c([N+](=O)[O-])nn1CC(=O)NCCc1c[nH]c2ccccc12 | -0.7 | 1 | -1 | 2
Cc1cccc(NC(=S)N/N=C/c2cccn2Cc2ccc(F)cc2)c1 | 0.022 | 1 | 6 | 42
O=C(COC(=O)C1CCN(C(=O)c2ccc(Cl)cc2)CC1)NC1CCS(=O)(=O)C1 (centres undefined) | -0.24 | 2 | 8 | -2
N#Cc1cc(C(=O)c2cc(Br)ccc2O)cn(C2CCCCC2)c1=O | · | 2 | -3 | 12
Cc1ccc(Cl)cc1NC(=S)N(C)N | · | 1 | · | ·
FC(F)Sc1ccc(NC(=S)NC2CCCCC2)cc1 | -1.3 | 0 | -16 | 41
Cc1cc(-c2ccccc2)nc2cc(C(=O)N(Cc3ccccc3)Cc3ccccc3)nn12 | · | -1 | -19 | 75*
CC(=O)Nc1ccccc1O | · | 3 | -9 | -7
CCCCOC(=O)C(C)Nc1n[nH]c(=O)[nH]c1=O (centres undefined) | · | 2.9* | 4 | 3
O=C(c1ccc(Cl)cc1)N1CCCC(c2ccccc2)=N1 | 0.87 | 1 | 5 | 4
CC(C)c1ccc(-n2cccc2/C=C2/C(=N)N3C=CSC3=NC2=O)cc1 | -0.95 | 0 | -12 | 87*
